# In PubChem BioAssay:
# Activity calls are given as the source filed them.
# What was measured:
# [1] = target: Albumin (Bos taurus) (UniProt P02769); assay: bovine serum albumin binders on microarray, profiling panel, artefact control for SMM control protein annotation, biochemical, small-molecule microarray, Alexa647 label, 635/667 nm fluorescence (AID 1118); conditions: BSA-A647 binding, fluorescence 635 nm, higher = more signal;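 also: score merges 667 nm emission intensity and signal-to-noise per printed compound spot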
# Chain of Albumin (Bos taurus) (P02769 whole entry, looked up): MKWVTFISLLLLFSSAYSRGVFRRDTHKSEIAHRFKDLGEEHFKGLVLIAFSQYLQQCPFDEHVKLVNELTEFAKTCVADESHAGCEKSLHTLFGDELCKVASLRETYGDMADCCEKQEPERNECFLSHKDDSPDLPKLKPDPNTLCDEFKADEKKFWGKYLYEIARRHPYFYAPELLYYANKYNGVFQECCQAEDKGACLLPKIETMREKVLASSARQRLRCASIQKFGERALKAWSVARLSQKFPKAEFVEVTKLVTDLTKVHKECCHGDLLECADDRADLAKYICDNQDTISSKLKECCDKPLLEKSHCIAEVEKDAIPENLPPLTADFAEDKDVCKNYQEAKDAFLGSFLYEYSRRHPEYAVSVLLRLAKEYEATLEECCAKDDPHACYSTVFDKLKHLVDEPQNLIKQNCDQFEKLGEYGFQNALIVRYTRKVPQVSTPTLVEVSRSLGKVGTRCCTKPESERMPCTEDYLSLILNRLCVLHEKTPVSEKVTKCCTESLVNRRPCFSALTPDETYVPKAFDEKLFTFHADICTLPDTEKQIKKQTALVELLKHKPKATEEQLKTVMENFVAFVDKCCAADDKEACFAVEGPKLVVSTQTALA
# [2] = small-molecule microarray binders of probe aXIP, primary screen, biochemical, NeuroSMM set, 635/667 nm fluorescence (AID 1119); conditions: higher = more signal, called active from +8 up or from −8 down;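 also: probe is the protein aXip251-270 applied at 1 µg/mL to compound-printed slides; binding of probe to printed compounds measured as 667 nm fluorescence plus signal to noise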
# [3] = small-molecule binders of probe aNOTCH3, primary screen, biochemical, small-molecule microarray, 635/667 nm fluorescence (AID 1120); conditions: higher = more signal;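 also: probe is a biotin-tagged antibody raised against NOTCH3 rather than NOTCH3 protein; score merges spot fluorescence near 667 nm with spot signal to noise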
# [4] = small-molecule binders of probe aNOTCH2, primary screen, biochemical, small-molecule microarray, 635/667 nm fluorescence (AID 1121); conditions: higher = more signal;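 also: score merges feature fluorescence read at 667 nm with its signal to noise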
# [5] = target: Carbonic anhydrase 2 (Homo sapiens) (UniProt P00918); assay: CAII small-molecule binders, profiling panel, biochemical, small-molecule microarray, Alexa647-labelled CAII (AID 1122); conditions: CAII-A647 binding fluorescence, higher = more signal
# [6] = COS7 lysate on small-molecule microarray, probe aHis, 635 nm (AID 1123); conditions: COS7 cell lysate, fluorescence, higher = more signal;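 also: z-score combines 667nm fluorescence intensity with signal-to-noise per printed compound spot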
# [7] = compound binding in COS7 lysate, probe aLAP1, primary screen, cell lysate, small-molecule microarray (AID 1124); conditions: probe aLAP1, fluorescence, higher = more signal;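 also: lysate comes from COS7 cells expressing LAP1 and is applied at 0.3 µg/mL; score merges spot fluorescence near 667 nm with signal-to-noise over triplicate slides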
# [8] = test system: Sam68 (KHDRBS1); assay: Sam68 small-molecule binders, primary screen, biochemical, small-molecule microarray, 635 nm fluorescence (AID 1125); conditions: small-molecule microarray binding, higher = more signal;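 also: score merges 667 nm channel intensity with signal to noise over triplicate slides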
# [9] = test system: Chordin-like protein 2 (CHRDL2); assay: CHRDL2 small-molecule binders, primary screen, biochemical, small-molecule microarray, 635 nm fluorescence (AID 1126); conditions: small-molecule microarray binding, fluorescence 635 nm; higher = more signal;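 also: printed compound slides probed with Chrdl2 protein at 4 µg/mL for 1 h at 4 C; score merges 667 nm emission intensity with signal to noise over three replicate slides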
# [10] = target: Concanavalin-A (Canavalia ensiformis) (UniProt P02866); assay: ConA small-molecule binders, primary screen, artefact control for SMM control protein annotation, biochemical, small-molecule microarray, Alexa647 label, 635 nm (AID 1127); conditions: ConA-A647 binding fluorescence, higher = more signal;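 also: z combines 667 nm emission intensity with signal-to-noise across three replicate slides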
# Chain of Concanavalin-A (Canavalia ensiformis) (P02866 whole entry, looked up): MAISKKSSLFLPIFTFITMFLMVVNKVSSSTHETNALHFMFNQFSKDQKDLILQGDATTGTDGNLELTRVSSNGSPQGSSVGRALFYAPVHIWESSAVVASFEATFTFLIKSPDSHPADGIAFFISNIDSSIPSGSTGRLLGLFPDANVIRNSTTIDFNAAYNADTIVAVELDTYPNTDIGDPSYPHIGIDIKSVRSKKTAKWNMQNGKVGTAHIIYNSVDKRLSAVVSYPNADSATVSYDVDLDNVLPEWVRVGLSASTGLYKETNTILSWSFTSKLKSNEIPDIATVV
# [11] = anti-His antibody binders, primary screen, artefact control for SMM control protein annotation, biochemical, small-molecule microarray, 635 nm fluorescence (AID 1128); conditions: anti-His Alexa647 antibody binding, higher = more signal;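 also: score merges feature fluorescence with signal-to-noise for each printed compound spot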
# [12] = test system: Human papillomavirus type 1a E7 protein (residues 1-88); assay: HPV1a E7 small-molecule binders, primary screen, biochemical, small-molecule microarray, residues 1-88, 635 nm (AID 1129); conditions: small-molecule microarray binding, fluorescence 635 nm; higher = more signal
# [13] = target: Focal adhesion kinase 1 (Homo sapiens) (UniProt Q05397); assay: small-molecule microarray binders of FAK, primary screen, biochemical, 635/667 nm fluorescence, BSA, DTT (AID 1130); conditions: PTK2 binding, 635 nm fluorescence, higher = more signal;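 also: composite of spot emission at 667 nm and signal to noise over triplicate slides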
# Chain of Focal adhesion kinase 1 (Homo sapiens) (Q05397 whole entry, looked up): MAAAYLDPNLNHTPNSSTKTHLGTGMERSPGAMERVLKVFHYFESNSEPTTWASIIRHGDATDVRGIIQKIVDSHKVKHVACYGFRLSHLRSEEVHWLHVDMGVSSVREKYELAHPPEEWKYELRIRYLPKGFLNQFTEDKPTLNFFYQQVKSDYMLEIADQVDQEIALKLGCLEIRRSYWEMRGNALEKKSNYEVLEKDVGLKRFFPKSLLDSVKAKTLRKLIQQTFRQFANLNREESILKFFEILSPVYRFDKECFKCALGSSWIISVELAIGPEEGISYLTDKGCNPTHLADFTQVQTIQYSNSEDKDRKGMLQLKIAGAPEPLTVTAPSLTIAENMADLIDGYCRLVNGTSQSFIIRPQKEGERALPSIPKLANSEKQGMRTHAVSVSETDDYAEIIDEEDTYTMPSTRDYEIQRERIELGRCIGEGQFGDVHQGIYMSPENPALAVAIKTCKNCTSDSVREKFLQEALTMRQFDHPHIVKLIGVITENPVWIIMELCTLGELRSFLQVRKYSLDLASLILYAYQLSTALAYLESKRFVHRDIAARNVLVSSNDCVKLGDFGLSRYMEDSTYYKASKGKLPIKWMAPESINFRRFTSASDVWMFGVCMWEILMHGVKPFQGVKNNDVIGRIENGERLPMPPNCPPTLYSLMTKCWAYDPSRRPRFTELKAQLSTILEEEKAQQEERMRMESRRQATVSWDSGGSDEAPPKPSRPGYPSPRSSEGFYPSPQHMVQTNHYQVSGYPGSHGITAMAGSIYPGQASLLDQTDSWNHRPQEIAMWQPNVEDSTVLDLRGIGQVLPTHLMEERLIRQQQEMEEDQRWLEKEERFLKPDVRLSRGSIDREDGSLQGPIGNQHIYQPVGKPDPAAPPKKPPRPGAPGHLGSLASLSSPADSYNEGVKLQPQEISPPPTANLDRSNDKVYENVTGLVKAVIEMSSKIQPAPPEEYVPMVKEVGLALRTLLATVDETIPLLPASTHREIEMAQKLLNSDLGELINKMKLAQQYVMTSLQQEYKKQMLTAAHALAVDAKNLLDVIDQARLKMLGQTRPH
# [14] = test system: Fibrinogen (Alexa647-labelled); assay: fibrinogen binders on compound microarrays, profiling panel, artefact control for SMM control-protein annotation, biochemical, small-molecule microarray, 635/667 nm fluorescence (AID 1131); conditions: fibrinogen-A647 binding fluorescence, higher = more signal;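 also: z-score merges 667 nm fluorescence with per-spot signal-to-noise over triplicate slides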
# [15] = target: Follistatin (Homo sapiens) (UniProt P19883); assay: follistatin binders on small-molecule microarrays, primary screen, biochemical, small-molecule microarray, 635/667 nm fluorescence (AID 1132); conditions: FST binding, 635 nm fluorescence, higher = more signal
# Chain of Follistatin (Homo sapiens) (P19883 whole entry, looked up): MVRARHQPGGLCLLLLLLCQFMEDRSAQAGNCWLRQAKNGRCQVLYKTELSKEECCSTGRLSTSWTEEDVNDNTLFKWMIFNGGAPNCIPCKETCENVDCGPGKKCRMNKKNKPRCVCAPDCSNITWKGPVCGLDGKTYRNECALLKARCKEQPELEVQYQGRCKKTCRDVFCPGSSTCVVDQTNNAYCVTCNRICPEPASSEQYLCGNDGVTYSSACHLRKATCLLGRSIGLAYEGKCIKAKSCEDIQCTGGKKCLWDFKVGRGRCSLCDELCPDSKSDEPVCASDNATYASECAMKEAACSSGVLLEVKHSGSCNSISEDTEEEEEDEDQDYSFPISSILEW
# [16] = target: Fibroblast growth factor 2 (Homo sapiens) (UniProt P09038); assay: FGF2 binders on small-molecule microarrays, primary screen, biochemical, small-molecule microarray, 635/667 nm fluorescence (AID 1133); conditions: small-molecule microarray binding, FGF2, fluorescence 635/667; higher = more signal
# Chain of Fibroblast growth factor 2 (Homo sapiens) (P09038 whole entry, looked up): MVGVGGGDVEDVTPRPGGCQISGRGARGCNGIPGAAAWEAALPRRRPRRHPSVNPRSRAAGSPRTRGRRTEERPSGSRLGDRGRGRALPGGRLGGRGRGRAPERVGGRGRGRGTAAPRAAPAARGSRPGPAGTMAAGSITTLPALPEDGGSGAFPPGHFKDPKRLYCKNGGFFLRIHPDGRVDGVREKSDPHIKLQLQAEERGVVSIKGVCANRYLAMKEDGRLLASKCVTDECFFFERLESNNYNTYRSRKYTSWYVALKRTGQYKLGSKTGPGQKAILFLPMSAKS
# [17] = mitochondrial membrane potential change in A549 cells, profiling panel, cell-based, JC-1 fluorescence, basal, 24 h, 100 nL (AID 1138); conditions: higher = more signal;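 also: A549 lung adenocarcinoma cells under basal conditions with no added stimulus; test concentration not given here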
# [18] = test system: Lefty1; assay: Lefty1 binders on small-molecule microarrays, primary screen, biochemical, small-molecule microarray, 635/667 nm fluorescence (AID 1139); conditions: small-molecule microarray binding, fluorescence 635/667; higher = more signal
# [19] = test system: wheat germ agglutinin (Triticum aestivum), Alexa647-labelled; assay: wheat germ agglutinin binders on compound microarrays, profiling panel, artefact control for SMM control-protein annotation, biochemical, small-molecule microarray, 635/667 nm fluorescence (AID 1140); conditions: WGA-A647 binding, 635 nm fluorescence, higher = more signal;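 also: score merges 667 nm feature emission with signal to noise over triplicate slides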
# [20] = target: Luciferin 4-monooxygenase (Photinus pyralis) (UniProt P08659); assay: firefly luciferase enzyme inhibitors, primary screen, biochemical, luminescence, purified enzyme, 2006 set (AID 1141); conditions: SteadyGlo luminescence, 30 min, higher = more signal, called active from +8 up or from −8 down;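 also: cell-free assay with purified firefly luciferase at 100 ng per well in PBS; test concentration not given here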
# Chain of Luciferin 4-monooxygenase (Photinus pyralis) (P08659 whole entry, looked up): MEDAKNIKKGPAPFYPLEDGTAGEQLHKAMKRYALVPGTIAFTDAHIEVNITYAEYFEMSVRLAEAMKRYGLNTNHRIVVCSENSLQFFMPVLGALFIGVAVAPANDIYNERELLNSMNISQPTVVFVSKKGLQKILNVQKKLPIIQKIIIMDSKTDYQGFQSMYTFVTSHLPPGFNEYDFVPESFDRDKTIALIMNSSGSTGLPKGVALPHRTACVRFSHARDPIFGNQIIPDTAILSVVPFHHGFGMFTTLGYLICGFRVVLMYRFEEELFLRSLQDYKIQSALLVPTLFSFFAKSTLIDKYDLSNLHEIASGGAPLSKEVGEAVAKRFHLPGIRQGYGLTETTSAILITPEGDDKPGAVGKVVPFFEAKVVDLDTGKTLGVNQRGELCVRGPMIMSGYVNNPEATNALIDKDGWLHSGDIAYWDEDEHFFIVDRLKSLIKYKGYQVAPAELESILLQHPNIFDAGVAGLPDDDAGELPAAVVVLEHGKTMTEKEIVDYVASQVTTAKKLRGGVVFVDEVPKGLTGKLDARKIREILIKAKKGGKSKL
SMILES,composite z-score [1],composite Z-score [2],composite z-score [3],composite z-score [4],composite z-score [5],composite z-score [6],composite z-score [7],composite z-score [8],composite z-score [9],composite z-score [10],composite z-score [11],composite z-score [12],composite z-score [13],composite z-score [14],composite z-score [15],composite z-score [16],z-score [17],composite z-score [18],composite z-score [19],z-score [20]
CCCC=C(CCC)[C@@H](NS(=O)(=O)c1ccc(C(F)(F)F)cc1)c1ccccc1,-0.127,0.404 (inactive),0.149,0.115,0.0051,1.34,-0.122,0.42,-0.732,0.277,0.294,0.887,0.672,0.698,0.225,-0.148,-2.69,-0.141,0.663,2.72 (inactive)
COc1cc2c(cc1O)C=[N+](Cc1sc3ccccc3c1Cl)CC2,0.606,0.0375 (inactive),-0.0546,-0.0658,0.742,0.491,0.361,-0.291,0.496,0.968,0.505,0.0341,-0.292,0.257,0.609,0.182,-0.571,0.0893,0.311,0.5 (inactive)
O=C(NCCN1CCOCC1)[C@@H]1c2ccccc2C(=O)N(C2Cc3ccccc3C2)[C@H]1c1ccc(CO)cc1,0.268,-0.27 (inactive),-0.223,0.0129,0.498,0.866,1.77,1.01,-0.419,0.466,3.03,1.08,0.306,0.739,-0.506,0.082,2.55,-0.724,-0.0583,-1.16 (inactive)
COc1ccc([Si](C)(C)[C@@H]2[C@@H](CCO)O[C@]3(C(=O)N(Cc4ccccc4)c4ccc(N5CCOC5=O)cc43)[C@H]2C)cc1,0.279,0.774 (inactive),-0.0647,-0.102,0.324,0.747,0.294,1.32,0.127,0.816,0.515,1.11,-0.0211,0.661,0.36,0.19,-0.771,0.49,0.896,0.6 (inactive)
COC(=O)C1(CC(C)C)C=C2C(=C(c3ccccc3)C(=O)C2C)CN1 (stereo not given),0.581,0.465 (inactive),1.31,0.54,0.502,2.15,0.407,-0.213,-0.521,-0.991,1.75,0.166,0.879,0.579,0.111,0.953,0.674,0.0364,0.663,0.53 (inactive)
CCCC[C@@H]1C[C@H]1[C@@H](NC(=O)c1cccs1)c1ccccc1C(F)(F)F,0.485,-0.147 (inactive),0.265,0.0117,0.431,2.62,0.588,1.27,-0.319,1.08,1.01,1.2,-0.157,0.982,-0.152,0.28,0.245,-0.716,0.839,1.75 (inactive)
COc1ccc(CCNC(=O)[C@@]2(Cc3ccccc3I)c3ccccc3C(=O)N(C3CCCCC3)[C@H]2c2ccc(CO)cc2)cc1,0.471,-0.0065 (inactive),-0.0647,-0.162,0.218,1.5,-0.167,0.621,-0.718,0.969,0.362,0.839,0.22,0.434,0.341,-0.199,0.348,0.106,0.177,1.18 (inactive)
Cc1ccc(F)cc1S(=O)(=O)N[C@@H]1CCN(Cc2ccc(Br)cc2)C1,0.694,-0.388 (inactive),0.122,-0.0424,0.276,-0.593,-0.386,-0.811,0.743,-0.862,-0.325,-0.464,-0.408,0.79,0.639,0.677,1.47,0.983,0.124,-0.457 (inactive)
COC(=O)[C@@]1(Cc2ccc(OC)cc2)[C@H]2c3cc(C(=O)N(C)C)n(Cc4ccc(OC(F)(F)F)cc4)c3C[C@H]2CN1C(=O)c1ccccc1,0.953,0.255 (inactive),0.11,0.141,0.822,1.74,-0.0771,-0.264,-0.899,-0.467,-0.399,0.299,1.14,0.808,-0.295,-0.555,0.517,-0.878,0.0102,0.86 (inactive)
O=C1C2C=CC(C(O)c3cccc(O)c3)N(Nc3ccc([N+](=O)[O-])cc3)C2C(=O)N1c1ccccc1 (stereo not given),0.477,-0.335 (inactive),0.0116,-0.0703,0.788,0.762,0.153,0.821,-0.264,0.41,1.18,0.785,0.264,0.578,0.418,0.526,-1.15,0.292,0.0289,0.931 (inactive)
Cc1ccc(C(C)CC(O)C2C=CC3C(=O)N(c4ccccc4)C(=O)C3N2Nc2ccccc2)o1 (stereo not given),0.804,-0.474 (inactive),0.257,-0.0303,0.382,1.55,0.412,1.29,-0.19,1.09,0.943,1.28,0.908,0.821,1.03,-0.0968,-0.592,-0.0661,0.982,-1.22 (inactive)
